# Hit rate of the full screen: of about 410,000 compounds, about 2,000 (0.49%) were called active. Another 8% or so got no clear call; they are omitted. This is one part of a sample in which actives are shown more often than they occur. Values without a mark were called inactive. Calls follow the shape of the full dose curve; tested in HEK293 reporter line.
# Assay: qHTS Assay for Foot and Mouth Disease Virus Antivirals: Primary Screen against the MLPCN compound library; also: nearly all actives have a fitted effect of over 55% in size
# Conditions: FMDV antiviral cell-based qHTS; series mostly up to 57.9 µM; activity, negative = inhibition: at the top concentration
# Potency is read from the fitted curve at half-maximal effect.
Compound,"activity, negative = inhibition",Potency
Cc1ccccc1CN1CCc2nc(N3CCN(c4ccccn4)CC3)ncc2C1,–,15.8 µM (active)
COc1ccc(/C=N/NC(=S)Nc2cc(S(=O)(=O)N3CCOCC3)ccc2N2CCOCC2)cc1O,-34.2%,–
CC(=O)Nc1scc(C)c1-c1nc2ccccc2s1,-32.6%,–
COc1ccc(-c2nc(NC(=O)c3[nH]c(C)c(C(C)=O)c3C)sc2C)cc1,–,28.2 µM (active)
CCN(CC)c1ccc2cc(C(=O)NNC(=O)c3ccc(S(=O)(=O)N4CCCCC4)cc3)c(=O)oc2c1,-31%,–
CS(=O)(=O)c1nc(-c2ccc(Br)cc2)cc(-c2ccccc2)c1C#N,–,25.1 µM (active)
Cc1ccc(Nc2c(C(C)C)c(C)c(C#N)c3nc4ccccc4n23)cc1,-30.2%,–
Cc1ccccc1C(=O)N/N=C1/SCC(=O)N1Cc1ccc2c(c1)OCO2,-33.2%,–
CCOC(=O)c1sc(NC(=O)c2ccc(S(=O)(=O)N3CCCCC3)cc2)nc1-c1ccccc1,-41.2%,–
CC1(C(=O)Nc2cccc(Oc3ccccc3)c2)CCN1Cc1cccc2c1OCO2 (centres undefined),-31.1%,–
CCOC(=O)[C@H]1[C@H]2COc3ccccc3[C@@H]2N2C(=O)c3ccc(Cl)cc3NC(=O)[C@@]12C,-37.3%,–
O=C(O)c1ccnc(Cl)c1,-30.7%,–
Cc1ccc(S(=O)(=O)N(C)CCCC(=O)Nc2cc(C)ccc2C)cc1,-34.2%,–
O=C(N/N=C/c1ccc2ncccc2c1)c1ccco1,–,14.1 µM (active)
COc1cccc(-n2cnc3scc(-c4cccs4)c3c2=O)c1,-33.2%,–
CC(=O)c1cccc(NS(=O)(=O)c2ccc(N/C=C\C(=O)c3ccc(C)cc3)cc2)c1,-30.2%,–
COc1cc(NC(=O)c2ccc3oc(=O)c(S(=O)(=O)c4ccccc4)cc3c2)cc(OC)c1,-26.9%,–
COc1ccccc1NC(=O)c1c(N=Cc2cccc([N+](=O)[O-])c2)cnn1C,-31.2%,–
Cn1c(=O)c2c(nc(N3CCCCC3)n2CC(O)COc2ccccc2)n(C)c1=O (centres undefined),-33.1%,–
O=C(COc1ccc(Oc2ccccc2)cc1)NCc1cn2ccccc2n1,-32.5%,–
C=CCn1c(=O)c(C(=O)Nc2ncccc2C)c(O)c2ccccc21,-9.9%,–
CC(C)CN1CCN(C(=O)COC(=O)c2ccc(S(C)(=O)=O)c([N+](=O)[O-])c2)CC1,-34%,–
CCOC(=O)C1=C(C)Nc2ccccc2N=C1NC(=O)c1oc2ccccc2c1COC,-41%,–
Nc1ccc(-c2ccc(N)cc2C(F)(F)F)c(C(F)(F)F)c1,-18.9%,–
CN(c1ccccc1)S(=O)(=O)c1cccc(C(=O)Nc2cccc(C(=O)NC3CC3)c2)c1,-47.3%,–

Compound,"activity, negative = inhibition",Potency
Nc1nc(COC(=O)CCC(=O)c2ccc(Cl)cc2)nc(Nc2ccccc2)n1,-36.9%,–
COc1ccc(/C=C2\CN(Cc3ccccc3)C/C(=C\c3ccc(OC)cc3)C2=O)cc1,-34.8%,–
COC(=O)c1ccc(COc2ccc(/C=N/NC(N)=S)cc2)o1,-33%,–
COc1ccc(C)cc1NC(=O)C1CCN(S(=O)(=O)c2ccccc2)CC1,-30.9%,–
CCc1nnc(NC(=O)c2nc(S(=O)(=O)Cc3ccccc3)ncc2Cl)s1,–,20 µM (active)
CCOC(=O)NC(=O)/C(C#N)=N/Nc1c(F)cccc1F,-29.8%,–
CN1CCN(C(=O)c2cc3nc(-c4ccccc4)cc(C(F)(F)F)n3n2)CC1,-43.7%,–
COc1ccc(Nc2ccc(N3C(=O)CC(C)C3=O)cc2[N+](=O)[O-])cn1 (centres undefined),-35.4%,–
CCCCCc1nnc(NC(=O)c2cccc(S(=O)(=O)N3CCOCC3)c2)s1,-35.2%,–
Nc1cccc2c1C(=O)N(CCOc1ccccc1F)C2=O,–,15.8 µM (active)
CCN(CCCNC(=O)CC(C(=O)N1CCc2ccccc21)n1ccnc1)c1cccc(C)c1 (centres undefined),-34.7%,–
C=C1C(C)C2C(Cc3ccccc3)NC(=O)C23OC(=O)/C=C/C(O)CCCC(C)C/C=C/C3C1O (centres undefined),-34.8%,–
O=C(Oc1ccc(-c2nc(-c3ccccn3)no2)cc1)c1ccccc1,–,14.1 µM (active)
Cc1ccc(OCc2nc(-c3ccccn3)no2)c(Br)c1,–,20 µM (active)
O=C(Nc1ccc(NC(=O)c2cc3ccccc3o2)cc1)c1ccc2c(c1)OCCO2,-26.3%,–
COc1ccc(C(=O)Nc2ccc(C)cn2)c(OC)c1,-97.6%,–
CCc1nnc(NC(=O)c2cccc(C(=O)Nc3nnc(CC)s3)n2)s1,-20%,–
Cc1onc(-c2ccc3c(c2)OCO3)c1-c1ccc2[nH]ccc2c1,-30.6%,–
O=C(NCc1ccccn1)c1ccccc1OCc1ccc(Cl)cc1Cl,-31.9%,–
O=C(Nc1ccc(N2CCOCC2)c(Cl)c1)c1c(F)c(F)c(F)c(F)c1F,-42.1%,–
COc1ccc(-c2cc(=NC(CC(C)C)C(=O)O)c3cc(C)ccc3o2)cc1 (centres undefined),102%,–
CCCCCc1nn2cc(-c3ccccc3)nc2s1,–,12.6 µM (active)
C[C@H]1CN([C@@H](C)CO)C(=O)c2cc(NC(=O)C3CCCCC3)ccc2O[C@H]1CN(C)Cc1ccc(-c2ccccc2)cc1,-33.5%,–
COc1ccc(N=Nc2ccc3ccccc3c2)c(O)c1,–,22.4 µM (active)
